Reference: PubChem BioAssay AID602450 (National Center for Advancing Translational Sciences (NCATS), 2012)
The source made the active and inactive calls. The call rests on the fitted dose curve.

Test: qHTS Assay for Inhibitors of Influenza NS1 Protein Function: Viral Replication TCID50 SAR for Probe
Conditions: Influenza virus replication in cells, TCID50 titer reduction
Description: Influenza is a world-wide public health problem and emerging forms of the virus have the potential to cause a pandemic of equal or greater magnitude to the outbreaks recorded in 1918, 1957 or 1968. Vaccine development is proceeding and there also exist two classes of anti-influenza compounds. However these therapeutic modalities are neither fully effective nor widely enough available to fulfill global needs. In addition their potential usefulness against newly emergent strains is not known. Efforts are needed to develop novel agents against influenza virus, including broad-spectrum agents. Identification of small molecules that inhibit NS1 function either directly or by interfering with specific cellular pathways may be a key to increasing our defense against the virus.
We have miniaturized and optimized a cell based assay in which NS1 from influenza A is expressed in the budding yeast S. cerevisiae. NS1 is a multi-functional protein that counters the host innate immune response and facilitates viral versus cellular gene expression. Expression of NS1 causes a pronounced slow growth phenotype in yeast due to its intrinsic molecular activities. Small molecules that suppress the slow growth phenotype can be identified by a straightforward growth recovery assay using optical density (OD) as the measurement. The same yeast strain not expressing NS1 was used as positive control in the yeast growth recovery assay.
Hits resulting from this primary screen and other follow-up screens, were tested in two concentrations in this viral replication assay.
NIH Chemical Genomics Center [NCGC]
NIH Molecular Libraries Probe Centers Network [MLPCN]
Assay Submitter (PI): Daniel Engel, University of Virgina
Cell monolayers were infected at an m.o.i. of 0.1 for 48 h in the presence or absence of the compound, which was added at the beginning of infection. Virus titres were determined by TCID50 analysis (Reed, L. J. & Muench, H. (1938). A simple method of estimating fifty per cent endpoints. Am J Epidemiol 27, 493-497).
For `COc1cc(-c2c(C#N)c(N)nc3c2c(C)nn3-c2ccc(F)cc2)ccc1O`, the Potency was 101 nM (active). With `COc1cc(-c2ccnc3c2c(C)nn3-c2cccc(C(F)(F)F)c2)ccc1O` the Potency was 82.7 nM (active). In the case of `COc1cc(-c2ccnc3c2c(C)nn3-c2ccc(C(F)(F)F)cc2)ccc1O`, the Potency is reported as 155 nM (active). In the case of `Cc1nn(-c2ccc(Cl)cc2)c2nc(N)c(C#N)c(-c3ccc(O)c(O)c3)c12`, the Potency is reported as 279 nM (active). In the case of `Cc1ccc(-n2nc(C)c3c(-c4ccc(O)c(O)c4)c(C#N)c(N)nc32)cc1C`, the Potency is reported as 234 nM (active).
